# This is part of a sample that, as a whole, favours compounds with a hit. Of some 83,000 tested, about 20% had one in any assay.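 A percent growth of 40 corresponds to 60% growth inhibition; 0 means no net growth; -100 means all cells died. Active threshold: below 10.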 Values without a mark were called inactive. Activity calls are given as the source filed them.
# Assays:
# Assay in all cases: NCI-60 one-dose screen, 48 h (100 = growth as untreated, 0 = no growth, -100 = all killed)
# Conditions in all cases: 10 µM unless noted
# T-47D breast = tested on: T-47D breast
# BT-549 breast = tested on: BT-549 breast
# MDA-MB-435 melanoma = tested on: MDA-MB-435 melanoma
# SW-620 colon = tested on: SW-620 colon
# MCF7 breast = tested on: MCF7 breast
# HCT-116 colon = tested on: HCT-116 colon
# HCC-2998 colon = tested on: HCC-2998 colon
# KM12 colon = tested on: KM12 colon
SMILES,growth (T-47D breast),growth (BT-549 breast),growth (MDA-MB-435 melanoma),growth (SW-620 colon),growth (MCF7 breast),growth (HCT-116 colon),growth (HCC-2998 colon),growth (KM12 colon)
COc1cc(N=Nc2cc(Cc3ccc(N(C)C)cc3)c(N)cc2N(C)C)c2ncccc2c1,-12.1% (active),29.6%,18.7%,-33.7% (active),-1.6% (active),-23.7% (active),26.1%,-11.4% (active)
C[C@H]1[C@H]2[C@H]3CC[C@@H]4[C@@]5(C)C/C(=C/c6ccco6)C(=O)C(C)(C)[C@@H]5CC[C@@]4(C)[C@]3(C)CC[C@]23CO[C@]1(C)[C@@H](C(=O)/C=C\c1ccco1)C3,80.3%,111%,43.4%,99.3%,88.8%,101%,108%,99.8%
COc1ccc(S(=O)(=O)NCCNc2nccc(-c3c(-c4cccc(F)c4)nc4sccn34)n2)cc1,25%,47%,14.7%,52.6%,17.1%,19.7%,52.9%,18.3%
Oc1ccc(CN2CCC(N3CCOCC3)CC2)c2cccnc12,16.3%,29.8%,16.3%,22%,9.1% (active),9.68% (active),51.5%,20.9%
Cn1c(-c2c(N)n(Cc3cccnc3)c3nc(C#N)c(C#N)nc23)nc2ccccc21,92.1%,115%,89.3%,95.3%,103%,44.5%,100%,82.8%
CCOc1ccccc1-n1c(CN2CCN(C(=O)COc3ccc(CNCCCCCCN4C5CCCC4CC(OC(=O)Nc4cc(C)ccc4OC)C5)cc3)CC2)nc2ccccc2c1=O (centres undefined),-66.8% (active),-90.8% (active),-97% (active),-86.8% (active),-78.3% (active),-91.5% (active),-87.7% (active),-87.2% (active)
COC(=O)[C@]12CC[C@@H](C)[C@H](C)[C@@H]1C1=CC[C@@H]3[C@@]4(C)C(C=O)=C[C@@](C)(COC(=O)c5ccco5)[C@@H]4C(=O)C[C@@]3(C)[C@]1(C)CC2,0.38% (active),12.9%,-10.1% (active),31.4%,20.4%,12.6%,38.9%,23.1%
CN1C(=O)N(C)C2C1NN=c1s/c(=C\c3ccccc3)c(=O)n12 (centres undefined),37.9%,55.5%,-26.1% (active),21.7%,15.4%,22.5%,82.5%,23.3%
CC/C=C\C/C=C\C[C@H](O)C/C=C1/C(=O)C=C[C@@H]1C/C=C\CCCC(=O)O,14.2%,-29.3% (active),10.1%,21.4%,23.6%,-61.1% (active),-22% (active),6.23% (active)
COc1cc(C(=O)c2cc(C)c3[nH]c4ccc(Cl)cc4c3c2C)cc(OC)c1OC,70.4%,14.4%,-21.7% (active),25.7%,13.9%,3.67% (active),14.2%,-5.01% (active)
COC(=O)[C@]12CC[C@@H](C)[C@H](C)[C@@H]1C1=CC[C@@H]3[C@@]4(C)C(C=O)=C[C@@](C)(COC(C)=O)C4=CC[C@@]3(C)[C@]1(C)CC2,-5.34% (active),-16% (active),-0.255% (active),-43.8% (active),5.08% (active),-67.5% (active),-14.6% (active),2.7% (active)
CCCCNC(=O)Oc1ccc2c(=O)c3sc4c(=O)c5ccccc5c(=O)c4c3c(=O)c2c1,-38.5% (active),-90.2% (active),-88.9% (active),-75.6% (active),-59.2% (active),-15.6% (active),-87.1% (active),-29.9% (active)
O=C(N/N=C/c1ccncc1)c1ccc(C(F)(F)F)nc1Nc1cccc(C(F)(F)F)c1,25.6%,23.8%,36.4%,14.8%,-14.5% (active),11.1%,-40.3% (active),20.9%
N#Cc1c(N)nc(NCCO)nc1-c1ccc(F)cc1,79.7%,98.6%,104%,99.8%,97.3%,93.7%,105%,103%
O=C1/C(=C\c2c[nH]c3ccccc23)c2ccccc2N1c1c(Cl)cccc1Cl,1.28% (active),-22.1% (active),-21.6% (active),5.11% (active),0.197% (active),-100% (active),-91.9% (active),-82.3% (active)
N#Cc1c(-c2cccc(Cl)c2)cc(-c2cccc(Cl)c2)[nH]c1=O,79.2%,52.4%,0.951% (active),50.2%,53.8%,67.1%,82.6%,56.1%
CCCCC1CCCCN1C(=O)OCC (centres undefined),89.2%,73.9%,111%,106%,107%,94%,101%,123%
COc1cccc(/C=C/C(=O)c2c(C)nc3ccccc3c2/C=C/c2ccc(C)cc2)c1OC,29.1%,69.1%,55.5%,31%,13.8%,8.38% (active),36.4%,65.6%
O=C(O)C1CCC(=O)N1C(=O)OCc1ccccc1 (centres undefined),108%,112%,91.3%,101%,91.6%,107%,104%,115%
CC(=O)O[C@]1(C(C)=O)CCC2C3C[C@H](C)C4=CC(=O)CC[C@]4(C)C3CC[C@@]21C (some centres undefined),95.3%,63.6%,104%,112%,90.1%,83.6%,106%,103%
CNC(=O)c1cc(Oc2cccc3nc(Nc4ccc(F)c(Cl)c4)ccc23)ccn1,66%,62.9%,60.5%,20.3%,35.1%,17.6%,101%,63.5%
COc1ccc(OC)c(-c2c(C#N)c(-c3ccc(Cl)cc3)nc3c2c(-c2ccccc2)nn3-c2ccccc2)c1,90.3%,101%,103%,98.6%,90.7%,93.8%,108%,99.2%
O=C(COc1ccc(/C=C2\Oc3ccccc3C2=O)cc1)Nc1nc2c(s1)CCCC2,87%,-13.9% (active),24.4%,65.5%,82.5%,75.5%,99.6%,-75% (active)
C[C@@H]1N=C(c2ccc3ccccc3n2)Nc2nc3ccccn3c2C1=O,90.2%,88.8%,104%,99%,76.7%,95.5%,101%,95.3%
COc1ccc(C2=Nc3c(N)ncnc3NC(c3ccc4c(c3)OCO4)C2)cc1 (centres undefined),80.3%,89%,94.2%,85.5%,76.1%,74.2%,-6.86% (active),95.8%
O=C(NCCCNc1cc(-c2cn(-c3ccccc3)nc2-c2cccc(O)c2)ccn1)c1cccc(O)c1,8.13% (active),37.5%,32.1%,51%,47.3%,47.3%,64.8%,45.3%
Cc1cc(C)c(-c2c(C)cc(C)cc2CBr)c(CBr)c1,69.8%,79.2%,77%,78.5%,67.1%,49.4%,103%,80.3%
COc1cc(/C=N/NC(=O)Cn2c(C(C)C)nc3ccccc32)ccc1O,94%,100%,100%,95.7%,95.1%,82.4%,103%,97.6%

# From PubChem BioAssay (NCI)
